# The panel holds about 79,000 compounds, 15% with a hit somewhere; the sample as a whole holds those more often. Unmarked numbers belong to inactive results. Active and inactive are the calls of the source. Rule as the data show it: active = growth inhibition above about 70%; inactive = the rest.
# Columns and labels:
# [1] = NCI Yeast Anticancer Drug Screen. Data for the rad50 strain (AID 155);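 also: 0% = growth of vehicle-only cultures of the same strain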; settings: S. cerevisiae rad50 strain growth inhibition; at 50.0 µM; active compounds read high
# Outline: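 Cells are treated with compound, grown, and their growth is then scored against vehicle-only cultures of the same repair-deficient yeast strain.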
# [2] = NCI Yeast Anticancer Drug Screen. Data for the mec2-1 strain (AID 157); settings: S. cerevisiae mec2-1 strain, at 50.0 µM, active compounds read high
# Outline: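 Mutant yeast (mec2-1) grown with compound; growth inhibition relative to vehicle control reported.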
# [3] = NCI Yeast Anticancer Drug Screen. Data for the sgs1 mgt1 strain (AID 161);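 also: 0% = growth of cultures given vehicle only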; settings: S. cerevisiae sgs1 mgt1 strain, at 50.0 µM, active compounds read high
# Outline: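 Growth of a repair-deficient yeast mutant was monitored after compound treatment and expressed as inhibition relative to vehicle-treated cultures.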
# [4] = NCI Yeast Anticancer Drug Screen. Data for the cln2 rad14 strain (AID 165);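 also: 0% = growth equal to vehicle treated cultures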; settings: S. cerevisiae cln2 rad14 strain, at 50.0 µM, active compounds read high
# Outline: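 Readout is yeast growth inhibition versus vehicle-treated controls, using a strain with cln2 and rad14 alterations exposed to compound.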
# [5] = NCI Yeast Anticancer Drug Screen. Data for the bub3 strain (AID 167); settings: S. cerevisiae bub3 mutant strain, at 50.0 µM, active compounds read high
# Outline: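 Part of a panel of yeast mutants defective in DNA damage repair or cell cycle regulation. Each strain is grown with compound, and inhibition is calculated relative to solvent-treated cultures.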
# [6] = NCI Yeast Anticancer Drug Screen. Data for the mlh1 rad18 strain (AID 175); settings: S. cerevisiae mlh1 rad18 strain growth inhibition; at 50.0 µM; active compounds read high
# Outline: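 Genetically defined yeast (DNA repair-deficient) exposed to compounds; growth inhibition determined relative to vehicle.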
Structure (SMILES),growth inhibition [1] [%],growth inhibition [2] [%],growth inhibition [3] [%],growth inhibition [4],growth inhibition [5] [%],growth inhibition [6] [%]
CC(C)=NNC=N/C(C#N)=C(\N)C#N,-14.3,-0.55,-17.5,18%,-9.6,-24.7
O=C1CC(=O)N(c2ccccc2)N1,35.2,7.45,45,19.9%,35.1,16.9
O=c1nnc(O)c2ccn(O)cc1-2,-34.6,-19,1.65,-40.1%,-8.95,-7.4
COc1cc(C(C)c2cc3c(cc2OCCNC(=O)COc2cc4c(cc2C(C)c2cc(OC)c(OC)c(OC)c2)OCO4)OCO3)cc(OC)c1OC (stereo unspecified),-31.9,-28.6,-25.6,4.8%,-19.6,-24.9
Oc1ccccc1/C=N/n1cnnc1,8.55,12.2,-3.5,-4.85%,-10.3,-19.2
O=C1C(Cl)=C(Cl)C(=O)N1c1ccccc1Cl,42.5,23.6,36.5,43.9%,34.7,55.5
COC1OC(C(C)O)C2OC(C)(C)OC12 (stereo unspecified),40.5,29.1,32.2,1.5%,18.9,13.3
O=C(OCC1OC(n2nc(SCc3ccccc3)c(=S)[nH]c2=O)C(OC(=O)c2ccccc2)C1OC(=O)c1ccccc1)c1ccccc1 (stereo unspecified),1.05,0.35,14.2,-46.9%,-5.7,31.8
O=C(OCOC(=O)c1ccccc1)c1ccccc1,-23.1,-5.95,-8.6,-18.5%,-4.7,-6.55
CCc1c([N+](=O)[O-])cc(C(C)(C)C)c(OC)c1[N+](=O)[O-],-9.05,-9.75,0.6,-17.6%,20.2,-31.6
CC(C)(C)c1cc(C(C)(C)C)c(P(C(O[Si](C)(C)C)=C(c2ccccc2)c2ccccc2)C(O[Si](C)(C)C)=C(c2ccccc2)c2ccccc2)c(C(C)(C)C)c1,-14.7,-8.45,-3.7,5.2%,-5,15.2
O=C(O)c1ccc(-c2ccc(C(=O)O)cc2I)c(I)c1,25.2,2.2,6.25,-5.25%,0.15,10
CCCCB1OB(CCCC)OB(CCCC)O1,-1.65,-17.8,-6.2,5.25%,7.15,4.25
Nc1c(Cl)ncnc1NCCN1CCOCC1,-3.85,1.9,1.55,-22.1%,-17.5,-18.4
CCN(CC)Cc1cc(NC(C)=O)ccc1O,-5.1,-13.7,-17.4,11.1%,-4.95,2.3
CCOC(=O)[C@H]1CS[C@]2(c3ccco3)CC(=O)N12,14.4,8.1,-12.6,-36.2%,1.6,44.1
CCC(=O)C(OC(C)=O)C(OC(C)=O)C(OC(C)=O)C(COC(C)=O)OC(C)=O (stereo unspecified),-1.95,-1.15,-8.1,27.8%,-3.95,13.8
CC(=O)OCCOCNC(=S)N/N=C/c1ccc(Br)s1,15.3,-8.3,20.1,28.1%,9.2,-0.8
CC(C)(C)CC(C)(C)N,-2.65,-4.8,-16.9,-41.5%,-2.35,20.6
CCN1C2=NCCN2C(=O)c2ccccc21,-0.8,-11.2,15.9,15.1%,8.25,13.4
CC1CCC2(C)OC1OC2CN (stereo unspecified),1.15,2.85,-2.2,-0.55%,0.3,-4.65

Structure (SMILES),growth inhibition [1] [%],growth inhibition [2] [%],growth inhibition [3] [%],growth inhibition [4],growth inhibition [5] [%],growth inhibition [6] [%]
O=C(CCc1nnc2s/c(=C\c3ccc(Cl)cc3Cl)c(=O)n12)Nc1cc(Cl)c(Cl)cc1Cl,-17.6,18.2,-7.4,20.6%,9.05,4.35
O=C(O)C1(C(=O)O)CC2C3C=CC(C3)C2C1 (stereo unspecified),-7.75,-11.7,0.35,-48.8%,18.8,20.5
O=C(COc1cc(Cl)c(Cl)cc1Cl)Nc1c(Cl)cc(Cl)cc1Cl,2.5,5.8,-2.75,-18.6%,-2.15,22.7
CC1CCCC1N (stereo unspecified),-13.7,-12.5,-24.5,-27.1%,-5.85,-7.5
Cc1ccc(S(=O)(=O)OCC23CCC(C4CC42)C2CC23)cc1 (stereo unspecified),-21.9,-28.5,-14.8,4.2%,-10.1,10.4
O=C(O)CNC(=O)NC(Cc1ccccc1)C(=O)O (stereo unspecified),9.1,12.4,-0.45,71.5% (active),18.6,8
COc1cccc(Cc2c3cc(OC)ccc3cc[n+]2C)c1,33.3,10.8,34.2,27.7%,59,52.7
NCCCCN(CCCN)C(=O)c1ccccc1,5.5,-2.2,-17.8,1.8%,-14.3,-68.9
Cc1cc(Cc2ccc3c(c2)OCO3)ccc1OCC(=O)O,15.1,18.3,15.6,13.4%,20.8,23.8
Nc1cc([N+](=O)[O-])cc(S(=O)(=O)O)c1O,-5.15,-2.95,-14.2,-65.8%,7.45,-26
CNCC(SC)c1ccc(O)c(O)c1 (stereo unspecified),-9.8,-14.8,-20.4,-15.7%,-31,-2.6
O=C(NCCCn1ccnc1[N+](=O)[O-])C(=O)NCCCn1ccnc1[N+](=O)[O-],9.3,-12.2,-19.5,-8.95%,-32,-23.4
CC(=O)O[C@]12CCCCC1C1(O)C(O)CCCC[C@H]12 (stereo partly specified),-41.8,-62.2,-65.5,-4.95%,-20.6,-31.8
Cc1ccc2c(c1)C1(OC(=O)c3ccccc31)c1ccc(F)cc1O2 (stereo unspecified),55,12.8,36.9,36.8%,22.7,18.1
CC(c1ccccc1)C(O)S(=O)(=O)O (stereo unspecified),6.95,3.7,7.35,-5.05%,17.3,-0.35
CCc1ccc(C(O)C(=O)O)cc1 (stereo unspecified),4.6,7.95,-1.6,3.85%,-2.7,-3.75
O=C(Nc1ccc(CCO)cc1)Nc1ccc(Cl)cc1[N+](=O)[O-],-6.35,34.9,25.8,-18.7%,21.6,17.6
NC1=C(O)C(=O)C(c2ccccc2)O1 (stereo unspecified),-29.2,-12.2,-4.15,-24.2%,-8.9,2.5
c1ccc2c(c1)ccc1nc3c4ccccc4c4ccccc4c3nc12,13.6,-2.85,-6.9,-3.45%,13,13.8
O=C1c2ccccc2-c2ccc(I)cc21,5.15,-1.7,2.25,-17.6%,8.45,26.2

# Source: PubChem BioAssay (NCI)
